# TGFb inhibitor: qHTS for Inhibitors of TGF-b; HepG2 CAGA-GFP TGF-b/SMAD3 reporter, GFP fluorescence, 18 h; TGF-beta stimulated, 500 pg/mL final; Potency, µM (top dose mostly 46.1 µM), for the others: top-dose activity, negative = inhibition, usual class: inhibitors; actives 1.2% (n = 410,000); AID 588855, 2011; note: % is set by controls: 0 for no effect and ±100 for the full control effect; nearly all actives have a fitted effect of over 65% in size
#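 Using HEPG2 CAGA-GFP reporter cells at 1000 cells/well, we pinned test compounds, stimulated with recombinant TGF-beta (500 pg/mL final) and measured total well GFP after 18 h.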
# TDP1 cell CPT: qHTS for Inhibitors of human tyrosyl-DNA phosphodiesterase 1 (TDP1): qHTS in cells in presence of CPT; chicken DT40 Tdp1-/-;hTDP1 cells + 20 nM CPT, ATP luminescence, 48 h; actives 12% (n = 420,000); Potency, µM (highest dose often 46.2 µM), inactives show top-dose activity change, negative = growth inhibition, hits mostly inhibitors; note: % is set by controls: 0 for no effect and ±100 for the full control effect; nearly all actives have a fitted effect of over 55% in size
#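 Cell growth measured by CellTiter-Glo luminescence after a minimum 48 h, 37 C compound exposure with 20 nM CPT in Tdp1-knockout DT40 cells stably expressing hTDP1, seeded 400/well; qHTS titration format.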
# ATXN2 expr inh: Primary qHTS for Inhibitors of ATXN expression. actives 0.72% (n = 360,000). HEK-293 ATXN2-luciferase reporter, luminescence, 24 h. Potency, µM (highest dose often 57 µM), for inactives: at the highest dose activity change, negative = inhibition, most hits filed as inhibitors; note: % is set by controls: 0 for no effect and ±100 for the full control effect; nearly all actives have a fitted effect of over 55% in size
#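 ATXN2-luciferase reporter cells (luciferase flanked by upstream and downstream ATXN2 gene portions) were treated 24 h at 37 °C with compounds at up to 57 uM. SteadyGlo luminescence gave expression; GF-AFC fluorescence gave viability.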
# HepG2 viability: qHTS for Inhibitors of TGF-b: Cytotox Counterscreen. HepG2 CAGA-GFP viability, ATP luminescence, 18 h. Potency, µM (highest dose often 46.1 µM), without a hit: at the top dose activity change, negative = cytotoxicity, most hits filed as cytotoxic. actives 0.76% (n = 410,000)
#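 HepG2 CAGA-GFP cells (1000/well, DMEM with 1% FBS) received compound, then TGF-beta at 500 pg/mL final, and were incubated 18 hours at 37 degrees C. Viability was read by CellTiter-Glo luminescence. Media-only wells were set as complete cell-killing and DMSO as no toxicity.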
# DT40 TDP1 no CPT: qHTS for Inhibitors of human tyrosyl-DNA phosphodiesterase 1 (TDP1): qHTS in cells in absence of CPT | DT40 Tdp1-/- hTDP1 cells, no CPT, ATP luminescence, 48 h | Potency, µM (doses to about 46.2 µM), without a hit: at the top dose activity change, negative = growth inhibition, usual class: inhibitors | actives 15% (n = 420,000); note: % is set by controls: 0 for no effect and ±100 for the full control effect; nearly all actives have a fitted effect of over 55% in size
#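 Compound effects on proliferation are scored in DT40 Tdp1-/-;hTDP1 cells in the absence of CPT. ATP levels (CellTiter-Glo luminescence) are recorded after a ≥48 hr, 37 °C incubation.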
# ATXN viability: Viability Counterscreen for Primary qHTS for Inhibitors of ATXN expression. AID 651635, 2014. Potency, µM (titrated, usually from 56.7 µM), hits mostly cytotoxic. actives 0.49% (n = 400,000). S2 cells (HEK-293 line with an ATXN2-luciferase reporter) viability, CellTiter-Fluor protease fluorescence, 24 h; note: nearly all actives have a fitted effect of over 40% in size
# An asterisk follows results filed as active; i = inactive; ? = inconclusive; · = no result shown; ! = not active in a repeat; [ ] = dose if it differs, or a comment. An excerpt weighted towards active compounds, which were near 17% of everything screened. Calls come from the whole dose curve; as a rule, active = well fitted curve in the direction sought with a large enough effect; inconclusive = small, poorly fitted or top-dose-only effect, or another doubt; inactive = no such curve, though single readings can be large; an effect the other way counts as inactive or inconclusive. Potency is the fitted concentration of half-maximal effect.
SMILES,TGFb inhibitor,TDP1 cell CPT,ATXN2 expr inh,HepG2 viability,DT40 TDP1 no CPT,ATXN viability
COc1ccc(OC)c(-c2cc(C(=O)N/N=C(\C)c3cccnc3)c3ccccc3n2)c1,131.6%,14.6µM*,-7.3%,5.2%,?,i
Cc1ccc(CN2C(=O)C3(SCC(=O)N3c3ccc(C)c(C)c3)c3ccccc32)cc1 (centres undefined),?,·,7.1%,-22.8%,·,i
Cc1cc(Br)ccc1NC(=O)CN(C)C(=O)C1=COCCO1,14.8%,2.2%,·,0.7%,-17.3%,i
S=C(NCCCc1ccccc1)NCc1ccccc1,?,2.3%,1.3%,-34.3%,?,i
C[C@@]12C(=O)N(c3cccc(F)c3)C(=O)N1[C@H](c1ccc(Cl)cc1)[C@@H]1C(=O)N(C3CCCCC3)C(=O)[C@@H]12,?,?,-18.6%,-2.2%,-23.0%,?
O=C(Cc1ccccc1)Nc1nc2ccccc2[nH]1,-5.4%,13µM*,44.9%,-0.7%,7.31µM*,i
O=C(CSc1ncccn1)NCC1Cc2cccc(-c3ncccn3)c2O1 (centres undefined),·,7.0%[9.04 µM],·,·,8.2%,i
CCc1cccc(NC(=O)CNS(=O)(=O)c2ccc3nc(C)sc3c2)c1,·,-5.9%,·,-23.4%,-28.8%,·
O=C1CCC(=O)N1CN(Cc1ccco1)CN1C(=O)CCC1=O,-2.4%,-43.5%,-1.6%,17.2%,-10.0%,i
O=C(O)CC(CC(=O)Nc1ccc(-c2ccccc2)cc1)c1ccccc1 (centres undefined),15.9%,1.1%,·,4.0%,-1.4%,?
N=c1c2c3c(sc2ncn1N)CCC3,0.0%,2.3%,-19.5%,-25.9%,-18.3%,i
CN1CCN(CC#CCn2c3ccccc3c3ccccc32)CC1,-27.0%,?,25.1µM*,-36.4%,?,?
CCCCN(C)S(=O)(=O)c1ccc(C(=O)Nc2sc3c(c2C(=O)OCC)CCN(C(C)C)C3)cc1,35.8%,8.2µM*,-1.4%,-55.2%,5.8µM*,·
Cc1ccc2cc(F)c(F)c(F)c2n1,3.2%,3.9%,-1.1%,-0.2%,-1.9%,i
O=C(NCC(c1cccnc1)N1CCN(c2ccccc2F)CC1)c1cccc(Cl)c1 (centres undefined),1.5%,20.6µM*,-22.2%,4.3%,16.4µM*,i
O=[N+]([O-])c1ccc(N2CCN(CCOc3nonc3-c3ccccc3)CC2)c(Cl)c1,2.7%,29.1µM*,-10.7%,-21.2%,?,i
CN(C)C(=O)COc1ccc(C(=O)/C=C/c2cccnc2)cc1,?,16.4µM*,-1.0%,-11.4%,13µM*,?
CCCN(CCC)CCNC(=O)C1CCN(Cc2nc(-c3ccc(Cl)cc3)oc2C)CC1,7.1%,?,?,-27.7%,23.1µM*,15.8µM*
O=C(CCc1nnc2n(Cc3ccc(F)cc3)c(=O)c3ccccc3n12)N1CCN(c2ccccn2)CC1,-1.0%,?,·,16.0%,20.6µM*,i
CCn1c(O)c(N=NC(=O)c2ccc(CSc3nncn3C)cc2)c2ccccc21,-21.0%,?,-10.1%,-14.7%,14.6µM*,i
C[C@H]1CN([C@@H](C)CO)C(=O)c2cccc(NC(=O)Nc3ccc(C(F)(F)F)cc3)c2O[C@@H]1CN(C)S(=O)(=O)c1ccc(Cl)cc1,?,7.31µM*,?,-87.7%,8.2µM*,·
Cc1ccc(S(=O)(=O)CCC(=O)N2CCN(c3ccccc3O)CC2)cc1,-18.8%,-14.8%,-6.1%,-14.3%,3.5%,i
COC(=O)C1CC(C(=O)OC)C2C(C(=O)OC)CC(C(=O)OC)C12 (centres undefined),-6.1%,4.1%,13.2%,-4.5%,-15.2%,i

# Screens as filed in PubChem BioAssay.
